The values that follow come from PubChem BioAssay (NCI).

About 83,000 compounds went through this panel and 20% of them were active in at least one assay; those are over-represented in the sample as a whole.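 Interpretation: 100, growth as untreated; towards 0, rising growth inhibition; 0, no net growth; 0 to -100, cell death. Compounds scoring below 10 were considered active.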 Values without a mark were called inactive. Activity calls are given as the source filed them.

What all share (assay): NCI-60 one-dose screen, 48 h (100 = growth as untreated, 0 = no growth, -100 = all killed)
Details in all cases: 10 µM unless noted

Assay [1] relates to RPMI-8226 leukemia.
The test system of assay [2] is OVCAR-8 ovarian.
For assay [3], the system named is OVCAR-5 ovarian.
For assay [4], the system named is OVCAR-4 ovarian.
In assay [5] the test system is SK-OV-3 ovarian.
Assay [6] has as its system IGROV1 ovarian.
Assay [7] concerns OVCAR-3 ovarian.
For assay [8], the system named is HS 578T breast.
In assay [9] the test system is NCI/ADR-RES ovarian.
For assay [10], the system named is T-47D breast.
Assay [11] relates to BT-549 breast.
Assay [12] has as its system MDA-MB-435 melanoma.
Assay [13] deals with SW-620 colon.
For assay [14], the system named is MCF7 breast.
Assay [15] concerns HCT-116 colon.
Assay [16] relates to HCC-2998 colon.
Assay [17] has as its system KM12 colon.

On to `CC(=O)O.CN1[CH-]N(Cc2ccc(C#N)cc2)c2ccccc21.[Ag+]`, for which the growth in assay [1] was 88.8%; in assay [2], 101%; in assay [3], 117%; in assay [4], 112%; in assay [5], 120%; in assay [6] it was 111%. The growth in [7] was 116%; in assay [8], 103%; in assay [9], 109%; in assay [10] it was 69.7%; in assay [11], 102%; in assay [12], 106%. For the same molecule, the growth in assay [13] was 57.9%; in assay [14] it was 97%; in [15], 105%; in assay [16] it was 113%; in [17], 86.9%.

`CN(C)CC#Cc1ccc2ncc(C#N)c(Nc3ccc(F)c(Cl)c3)c2c1`: the growth in [1] was 50.3%; in assay [2], 45.2%; in [3], 54.8%; in [4] it was 38.1%; in assay [5], 17.4%; in assay [6] it was 3.51% (active). The growth in assay [7] was 54.9%; in assay [8], 52.1%; in assay [9], 42.9%; in assay [10], 44%; in assay [11], 51.1%; in [12], 65.3%. Moreover, the growth is 57.3% in assay [13]; 79.4% in assay [14]; 40.7% in assay [15]; 60.3% in [16]; 79.7% in assay [17].

`S=c1nc(-c2ccccc2)oc(=NC2CCCCC2)n1C1CCCCC1`: the growth in assay [1] was -8.22% (active); in assay [2], 32.2%; in [3] it was 86.2%; in [4], 33.9%; in assay [5] it was 87.7%; in assay [6], -25.9% (active). The growth in assay [7] was 11.8%; in [8] it was 43.1%; in assay [9], 32.5%; in assay [10] it was 35.4%; in assay [11] it was 82.4%; in [12] it was 67.9%. The growth in assay [13] was 5.42% (active); in [14], 12.7%; in [15], 18.5%; in assay [16] it was 73.7%; in assay [17] it was 10.7%.

Turning to `c1ccc(Nc2cc(-c3cccnc3)[nH]n2)cc1`, the growth in assay [1] was 103%; in [2], 95.8%; in assay [3], 93.6%; in assay [4], 96.6%; in [5], 92.9%; in [6] it was 95.7%. For the same molecule, the growth was 100% in assay [7]; 101% in assay [8]; 105% in [9]; 99.5% in [10]; 99.4% in [11]; 101% in [12]. The growth was 115% in [13]; 88.9% in assay [14]; 105% in assay [15]; 104% in [16]; 96.3% in [17].

With `O=C(/C=C/c1sc(Cl)nc1Cl)c1ccc(F)cc1`, the growth in assay [1] is 0.843% (active); in [2], 83.7%; in assay [3], 104%; in assay [4], 102%; in [5], 99.4%; in assay [6] it was 94.8%. The growth in [7] was 9.39% (active); in assay [8] it was 86.8%; in assay [9], 98.5%; in assay [10], 83.7%; in assay [11], 103%; in assay [12] it was 101%. Besides, the growth was 24.7% in [13]; 14.4% in [14]; 39.4% in [15]; 30.4% in [16]; 60.8% in assay [17].

Regarding `COc1ccc(-n2c(N)c(-c3nc4ccccc4[nH]3)cc(C#N)c2=O)cc1`, the growth in [1] was 92.3%; in assay [2], 69.8%; in assay [3], 99%; in [4], 77.5%; in [5] it was 111%; in assay [6], 103%. Moreover, the growth in [7] is 107%; in [8], 50.1%; in [9] it was 77.8%; in [10] it was 77.8%; in assay [11], 75.1%; in assay [12], 99.3%. Moreover, the growth in assay [13] was 106%; in [14], 87.7%; in assay [15], 88.2%; in [16] it was 108%; in assay [17], 99.9%.

Regarding `Fc1cc(-c2nnc3n2NC(=Nc2ccc(Cl)cc2)CS3)c(Cl)cc1Cl`, the growth in assay [1] is 66.9%; in assay [2], 94.9%; in assay [3], 80.3%; in [4], 89.9%; in assay [5], 89.8%; in assay [6] it was 57.2%. Further, the growth in assay [7] was 91.6%; in assay [8], 89.3%; in [9] it was 88.3%; in [10] it was 79.2%; in assay [11] it was 94.7%; in [12], 64.2%. Moreover, the growth is 95.7% in [13]; 86.9% in assay [14]; 91.3% in [15]; 75.3% in assay [16]; 60.5% in assay [17].

In the case of `COc1ccc(CNC(=O)C(=O)[C@H](Cc2ccccc2)NC(=O)c2[nH]c3ccccc3c(=O)c2C)cc1`, the growth in [1] is 102%; in assay [2] it was 102%; in assay [3] it was 102%; in assay [4], 99.5%; in assay [5], 108%; in assay [6], 98.3%. In addition, the growth in assay [7] was 103%; in [8], 98.8%; in [9], 108%; in assay [10] it was 101%; in assay [11], 115%; in assay [12], 100%. Moreover, the growth in assay [13] was 97.3%; in assay [14], 94.3%; in assay [15] it was 101%; in [16], 110%; in assay [17], 101%.

On to `CSc1nc2ccc(C)cc2cc1/C=N/O`, for which the growth in assay [1] was 106%; in [2] it was 84.6%; in assay [3], 81.6%; in [4], 91%; in assay [5], 86%; in assay [6], 87.8%. Besides, the growth was 106% in [7]; 75% in [8]; 98.1% in assay [9]; 71% in assay [10]; 73.2% in assay [11]; 91.5% in assay [12]. The growth in [13] is 85.6%; in assay [14], 86.3%; in assay [15], 81.1%; in assay [16], 96.6%; in assay [17] it was 93.7%.
